Experimental findings from the supplement of paper PMC10849652 are described below.

Of roughly 7,900 targets only a part is listed; those with a hit were picked by preference. About 0.6% of all pairs of compound and target were hits. A number with no mark means an inactive call.

Common to all, as to test: log2 fold change, soluble protein after heating vs DMSO (PISA); higher = thermal stabilisation; K562 cells, 10 uM, 30 min; active = over 0.2 and 3.5 SD of the protein, either way, in both replicates (recomputed)
Compound in test [1]: NC(=O)Nc1cc(-c2cccc(F)c2)sc1C(=O)N[C@H]1CCCNC1
Summed up: (§1)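 K562 cells at 2×10^6 cells/mL were treated for 30 min with 10 μM compound, and aliquots were heated for 3 min over 48°C-58°C before pooling. Extraction used PBS with 0.5% NP-40 at 4°C, and soluble protein was the supernatant after 21,000xg for 90 min, measured by TMTpro 16plex LC-MS/MS with channel sums equalised. Thermal stability values, relative to control samples and from duplicates, are log2 fold changes.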

Compound in test [2]: NC1(c2ccc(-c3nc4ccn5c(=O)[nH]nc5c4cc3-c3ccccc3)cc2)CCC1
The method in brief:
as §1

Compound in test [3]: NCC(=O)Nc1ccc(-n2nc(C(F)(F)F)cc2-c2ccc3c(ccc4ccccc43)c2)cc1
The method in brief:
as §1

Compound in the next test: Nc1ccccc1NC(=O)c1ccc(CNC(=O)OCc2cccnc2)cc1 [entinostat]
Summed up:
as §1

Compound in the next test: O=C(CCCCCCNC(=O)c1cnc(N(c2ccccc2)c2ccccc2Cl)nc1)NO [citarinostat]
Summed up:
as §1

Compound in the next test: O=C(O)c1ccc2c(c1)nc(Nc1cccc(Cl)c1)c1ccncc12 [silmitasertib]
Summed up: as §1

Compound in test [4]: O=C1NC(=O)C(c2cnc3ccccn23)=C1c1cn2c3c(cc(F)cc13)CN(C(=O)N1CCCCC1)CC2
The method in brief:
as §1

Compound in test [5]: c1cc(OCCN2CCCCC2)cc(-c2n[nH]c3ccc(-c4nnc[nH]4)cc23)c1
The method in brief: as §1

Compound in test [6]: NC(=O)c1cnc(N[C@@H]2CCCC[C@@H]2N)nc1Nc1cccc(-n2nccn2)c1
The method in brief: as §1

Compound in a further test: O=C(CCCCCCC(=O)Nc1ccccc1)NO [vorinostat]
The method in brief: as §1

Sequence of UniProt P36956 (P36956 whole entry, looked up): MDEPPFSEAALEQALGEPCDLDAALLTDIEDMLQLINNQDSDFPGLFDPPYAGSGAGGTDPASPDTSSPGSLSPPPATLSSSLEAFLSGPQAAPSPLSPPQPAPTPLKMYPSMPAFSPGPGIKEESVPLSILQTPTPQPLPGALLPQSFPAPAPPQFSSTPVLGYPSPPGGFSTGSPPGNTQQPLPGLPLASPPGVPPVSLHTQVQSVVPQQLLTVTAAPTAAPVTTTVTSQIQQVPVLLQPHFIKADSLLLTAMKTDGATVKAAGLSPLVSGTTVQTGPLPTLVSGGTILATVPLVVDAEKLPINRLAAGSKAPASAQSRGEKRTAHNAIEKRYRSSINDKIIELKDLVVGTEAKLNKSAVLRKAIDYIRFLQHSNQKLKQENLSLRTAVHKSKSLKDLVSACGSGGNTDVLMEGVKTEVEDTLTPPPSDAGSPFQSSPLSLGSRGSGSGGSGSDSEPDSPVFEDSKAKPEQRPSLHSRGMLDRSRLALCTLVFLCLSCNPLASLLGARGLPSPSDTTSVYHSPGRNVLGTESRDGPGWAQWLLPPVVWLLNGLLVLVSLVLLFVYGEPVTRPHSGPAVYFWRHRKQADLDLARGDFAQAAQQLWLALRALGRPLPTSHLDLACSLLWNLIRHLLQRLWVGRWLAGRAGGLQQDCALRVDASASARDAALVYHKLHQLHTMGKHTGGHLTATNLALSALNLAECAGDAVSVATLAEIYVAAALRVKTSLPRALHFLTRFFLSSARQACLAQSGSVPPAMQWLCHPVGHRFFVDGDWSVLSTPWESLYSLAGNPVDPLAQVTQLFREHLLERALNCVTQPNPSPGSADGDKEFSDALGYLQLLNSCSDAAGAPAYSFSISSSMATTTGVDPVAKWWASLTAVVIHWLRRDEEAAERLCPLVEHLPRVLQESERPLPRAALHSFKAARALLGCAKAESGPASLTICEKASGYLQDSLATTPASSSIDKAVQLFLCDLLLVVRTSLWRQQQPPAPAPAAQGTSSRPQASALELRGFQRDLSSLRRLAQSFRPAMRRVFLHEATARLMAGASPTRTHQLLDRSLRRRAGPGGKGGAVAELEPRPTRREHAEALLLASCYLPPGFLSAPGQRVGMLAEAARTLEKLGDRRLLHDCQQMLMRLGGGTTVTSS
Sequence of UniProt Q93075 (Q93075 whole entry, looked up): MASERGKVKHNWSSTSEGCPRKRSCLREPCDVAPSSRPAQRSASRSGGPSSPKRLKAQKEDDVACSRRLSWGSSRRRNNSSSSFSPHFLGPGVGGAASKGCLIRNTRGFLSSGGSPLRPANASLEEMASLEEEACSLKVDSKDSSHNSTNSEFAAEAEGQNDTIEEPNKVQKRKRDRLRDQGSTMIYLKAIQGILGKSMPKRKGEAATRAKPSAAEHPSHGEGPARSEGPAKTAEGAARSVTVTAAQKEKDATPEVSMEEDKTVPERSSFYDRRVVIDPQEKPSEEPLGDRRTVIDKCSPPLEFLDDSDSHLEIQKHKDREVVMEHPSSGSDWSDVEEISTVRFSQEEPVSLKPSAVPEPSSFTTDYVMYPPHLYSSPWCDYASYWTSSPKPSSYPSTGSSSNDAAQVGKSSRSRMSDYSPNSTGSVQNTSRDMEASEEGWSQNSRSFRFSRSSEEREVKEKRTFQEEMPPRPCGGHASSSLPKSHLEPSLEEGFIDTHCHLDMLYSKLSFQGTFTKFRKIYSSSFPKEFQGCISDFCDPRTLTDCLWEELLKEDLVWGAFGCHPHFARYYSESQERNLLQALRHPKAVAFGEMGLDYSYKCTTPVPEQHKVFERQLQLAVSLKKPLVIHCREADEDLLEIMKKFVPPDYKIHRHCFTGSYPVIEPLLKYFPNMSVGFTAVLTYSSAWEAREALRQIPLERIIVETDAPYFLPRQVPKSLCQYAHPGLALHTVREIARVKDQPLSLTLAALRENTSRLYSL
Sequence of UniProt P35711 (P35711 whole entry, looked up): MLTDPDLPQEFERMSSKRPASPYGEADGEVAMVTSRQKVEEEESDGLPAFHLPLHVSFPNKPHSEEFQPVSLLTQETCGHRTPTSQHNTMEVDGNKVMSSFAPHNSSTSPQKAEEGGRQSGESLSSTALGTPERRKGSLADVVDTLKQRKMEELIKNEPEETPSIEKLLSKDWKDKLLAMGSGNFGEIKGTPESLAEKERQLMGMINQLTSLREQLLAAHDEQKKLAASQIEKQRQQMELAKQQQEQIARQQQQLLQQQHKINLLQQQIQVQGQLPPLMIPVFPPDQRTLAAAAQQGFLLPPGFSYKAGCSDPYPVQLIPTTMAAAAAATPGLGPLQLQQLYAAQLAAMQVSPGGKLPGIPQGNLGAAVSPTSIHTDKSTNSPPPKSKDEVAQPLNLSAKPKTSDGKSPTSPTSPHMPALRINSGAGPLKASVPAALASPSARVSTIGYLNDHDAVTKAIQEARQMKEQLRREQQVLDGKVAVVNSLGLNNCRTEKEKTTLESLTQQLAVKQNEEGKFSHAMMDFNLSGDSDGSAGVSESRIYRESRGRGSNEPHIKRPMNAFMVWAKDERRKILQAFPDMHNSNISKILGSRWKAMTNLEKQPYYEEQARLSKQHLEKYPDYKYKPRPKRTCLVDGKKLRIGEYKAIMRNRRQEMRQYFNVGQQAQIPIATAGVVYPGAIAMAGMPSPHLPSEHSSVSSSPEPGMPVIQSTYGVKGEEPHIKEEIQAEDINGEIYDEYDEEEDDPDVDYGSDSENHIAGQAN
Sequence of UniProt Q9NRH2 (Q9NRH2 whole entry, looked up): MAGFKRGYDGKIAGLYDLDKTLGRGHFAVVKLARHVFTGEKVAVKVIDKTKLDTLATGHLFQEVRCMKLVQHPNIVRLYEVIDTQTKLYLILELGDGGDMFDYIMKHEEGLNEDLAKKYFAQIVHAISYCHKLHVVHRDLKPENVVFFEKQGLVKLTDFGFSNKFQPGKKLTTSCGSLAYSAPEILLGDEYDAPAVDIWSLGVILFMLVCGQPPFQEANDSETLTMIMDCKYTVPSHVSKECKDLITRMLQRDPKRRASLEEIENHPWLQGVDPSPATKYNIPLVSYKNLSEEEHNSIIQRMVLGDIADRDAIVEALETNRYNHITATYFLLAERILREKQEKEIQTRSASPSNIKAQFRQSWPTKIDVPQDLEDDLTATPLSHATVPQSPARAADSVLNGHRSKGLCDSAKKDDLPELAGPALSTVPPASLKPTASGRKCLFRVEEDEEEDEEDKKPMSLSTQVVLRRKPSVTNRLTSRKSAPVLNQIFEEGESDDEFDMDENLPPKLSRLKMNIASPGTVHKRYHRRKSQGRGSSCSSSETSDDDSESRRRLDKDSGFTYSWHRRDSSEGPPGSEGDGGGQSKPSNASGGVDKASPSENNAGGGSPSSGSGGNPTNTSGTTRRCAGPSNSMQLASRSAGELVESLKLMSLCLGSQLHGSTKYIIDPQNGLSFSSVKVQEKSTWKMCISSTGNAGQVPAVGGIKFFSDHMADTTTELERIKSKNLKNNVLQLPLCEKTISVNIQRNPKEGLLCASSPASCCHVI
Sequence of UniProt Q8N9U0 (Q8N9U0 whole entry, looked up): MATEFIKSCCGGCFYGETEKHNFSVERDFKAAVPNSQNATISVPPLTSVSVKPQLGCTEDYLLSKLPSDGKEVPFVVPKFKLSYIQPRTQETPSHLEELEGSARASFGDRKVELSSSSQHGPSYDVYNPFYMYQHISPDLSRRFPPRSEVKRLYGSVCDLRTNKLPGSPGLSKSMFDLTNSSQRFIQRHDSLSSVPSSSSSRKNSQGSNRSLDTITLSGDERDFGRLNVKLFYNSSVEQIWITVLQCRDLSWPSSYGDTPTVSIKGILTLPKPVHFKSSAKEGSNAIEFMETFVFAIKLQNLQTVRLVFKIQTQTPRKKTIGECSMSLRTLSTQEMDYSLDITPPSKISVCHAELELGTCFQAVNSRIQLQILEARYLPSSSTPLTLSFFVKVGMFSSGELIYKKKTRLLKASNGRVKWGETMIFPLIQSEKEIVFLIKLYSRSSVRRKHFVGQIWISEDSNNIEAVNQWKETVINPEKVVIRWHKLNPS
Sequence of UniProt Q08AE8 (Q08AE8 whole entry, looked up): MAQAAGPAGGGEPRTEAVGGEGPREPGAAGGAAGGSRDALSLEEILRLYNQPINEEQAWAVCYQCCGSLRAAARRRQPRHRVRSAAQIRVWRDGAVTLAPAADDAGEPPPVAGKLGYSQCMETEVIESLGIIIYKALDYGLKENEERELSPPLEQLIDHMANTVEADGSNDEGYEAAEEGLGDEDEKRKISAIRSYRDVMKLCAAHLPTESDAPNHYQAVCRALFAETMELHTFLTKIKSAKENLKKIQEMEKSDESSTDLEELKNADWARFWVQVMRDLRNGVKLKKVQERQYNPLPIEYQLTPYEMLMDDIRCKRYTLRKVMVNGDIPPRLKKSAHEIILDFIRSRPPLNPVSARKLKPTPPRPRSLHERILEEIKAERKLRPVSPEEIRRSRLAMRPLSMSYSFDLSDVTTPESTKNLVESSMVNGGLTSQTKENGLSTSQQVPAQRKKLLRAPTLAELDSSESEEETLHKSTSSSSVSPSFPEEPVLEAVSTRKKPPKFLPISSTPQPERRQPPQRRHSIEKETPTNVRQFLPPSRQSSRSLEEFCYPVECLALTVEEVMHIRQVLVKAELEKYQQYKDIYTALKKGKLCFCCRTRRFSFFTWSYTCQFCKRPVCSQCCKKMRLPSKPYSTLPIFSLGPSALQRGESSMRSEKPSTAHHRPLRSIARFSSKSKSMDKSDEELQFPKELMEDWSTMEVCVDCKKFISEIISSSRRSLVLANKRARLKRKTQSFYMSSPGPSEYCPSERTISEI
Sequence of UniProt P78383 (P78383 whole entry, looked up): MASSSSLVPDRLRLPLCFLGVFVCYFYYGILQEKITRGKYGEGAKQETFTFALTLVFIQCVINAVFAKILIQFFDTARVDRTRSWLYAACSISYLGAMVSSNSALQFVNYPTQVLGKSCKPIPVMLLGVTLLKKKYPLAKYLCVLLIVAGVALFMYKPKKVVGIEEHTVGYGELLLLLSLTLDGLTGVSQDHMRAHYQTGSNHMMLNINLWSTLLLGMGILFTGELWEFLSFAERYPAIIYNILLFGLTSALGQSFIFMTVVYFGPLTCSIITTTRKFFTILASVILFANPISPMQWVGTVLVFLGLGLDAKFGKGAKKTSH

Turning to SLC35B1 isoform 2 (UniProt P78383), the log2 fold change in test [1] was -0.054; in test [2], -0.029; in test [3], -0.057; with entinostat, 0.041; in the test with citarinostat, -0.052; with silmitasertib, 0.261. For the same target, the log2 fold change is 0.138 in test [4] and -0.327 in test [5].
As for SP2 (UniProt Q02086), the log2 fold change in [1] is 0.164; in test [6], -0.144; with entinostat, -0.018; with citarinostat it was -0.063; in test [5] it was -0.293.
Regarding SPIRE1 (UniProt Q08AE8), the log2 fold change in test [6] is -0.025; in test [2], 0.063; in test [3], -0.04; in the test with vorinostat it was -0.035; with citarinostat, 0.022; with silmitasertib, -0.008. Also, the log2 fold change in [4] is 0.224; in test [5], 0.023.
Turning to TAOK2 (UniProt Q9UL54), the log2 fold change in [2] is -0.01; in the test with vorinostat, 0.081; with citarinostat, 0.056; in the test with silmitasertib it was -0.009; in test [4], 0.184; in [5] it was 0.12.
For the target SLC29A3 (UniProt Q9BZD2), the log2 fold change was -0.098 in test [1]; -0.124 in test [6]; -0.304 in test [2]; 0.04 in [3]; -0.022 in the test with entinostat; -0.123 with citarinostat. For the same target, the log2 fold change is 0.047 with silmitasertib, 0.142 in [4] and -0.033 in test [5].
With SNX2 isoform 2 (UniProt O60749), the log2 fold change in [1] was 0.043; in [6] it was -0.004; in test [3], -0.264; with entinostat, 0.088; with citarinostat it was 0.065; in test [4] it was -0.183. Further, in test [5], the log2 fold change is -0.1.
Regarding TC2N (UniProt Q8N9U0), the log2 fold change was 0.015 in test [6], -0.067 in test [2], -0.13 in test [3] and -0.186 with silmitasertib.
Turning to SNRK (UniProt Q9NRH2), the log2 fold change is -0.19 in test [1], -0.046 in the test with entinostat, 0.26 with citarinostat and 0.325 in test [5].
For the target SMPD4 isoform 2 (UniProt Q9NXE4), the log2 fold change is -0.1 in test [6]; 0.014 in test [2]; -0.03 in [3]; 0.216 with vorinostat; -0.058 in the test with silmitasertib.
In the case of TCOF1 isoform 6 (UniProt Q13428), the log2 fold change is 0.281 in test [1]; -0.07 in test [2]; 0.077 in test [3]; 0.23 with entinostat; 0.18 in the test with citarinostat; 0.028 with silmitasertib. For the same target, in test [5], the log2 fold change was -0.042.
As to SLC46A1 (UniProt Q96NT5), the log2 fold change in test [6] is -0.143; in test [3], 0.137; with vorinostat it was -0.005; with citarinostat, -0.061; in [5] it was 0.01.
Take SREBF1 isoform 4 (UniProt P36956): the log2 fold change is -0.565 (active) in test [2]; 0.095 in the test with citarinostat; 0.01 with silmitasertib; 0.057 in test [4]; 0.007 in test [5].
For TENT5C (UniProt Q5VWP2), the log2 fold change in [1] is -0.095; in test [2], 0.006; in [3], -0.32; with entinostat it was 0.035; in the test with vorinostat, -0.104; in the test with citarinostat, 0.144. The log2 fold change with silmitasertib is -0.038; in test [5], -0.133.
As to SMARCB1 (UniProt Q12824), the log2 fold change in [1] is -0.023; in test [3], -0.261; in the test with entinostat, -0.005; with vorinostat, -0.158; with citarinostat, -0.171; in [5] it was -0.103.
With SSB (UniProt E7ERC4), the log2 fold change in [2] was -0.168; in [3], -0.065; with vorinostat, -0.176; in the test with silmitasertib, 0.022.
As for TANGO6 (UniProt Q9C0B7), the log2 fold change in test [1] is -0.007; in test [6] it was -0.002; in test [2], -0.167; with entinostat it was 0.035; with citarinostat, -0.071; in the test with silmitasertib it was 0.084. The log2 fold change was 0.017 in [4] and -0.089 in [5].
For TATDN2 (UniProt Q93075), the log2 fold change in test [1] is -0.115; in test [6], 0.003; in [3], -0.126; in the test with entinostat, 0.009; with vorinostat it was 0.004; with citarinostat it was -0.52 (active). For the same target, the figures for the log2 fold change in test [4] and in test [5] were 0.067 and 0.06, respectively.
As for SLC35F6 (UniProt Q8N357), the log2 fold change was -0.068 in test [1]; 0.045 in [6]; -0.161 in test [2]; 0.005 in test [3]; -0.185 in the test with entinostat; -0.026 in the test with citarinostat. Further, the log2 fold change was 0.023 with silmitasertib, 0.074 in test [4] and 0.025 in test [5].
As to SLC27A1 (UniProt Q6PCB7), the log2 fold change was 0.026 in test [1]; -0.012 in test [6]; -0.016 in [2]; 0.038 in test [3]; -0.013 with entinostat; -0.039 with silmitasertib. In [4], the log2 fold change is 0.014.
In the case of SYK (UniProt P43405), the log2 fold change in test [3] was -0.029; with citarinostat it was -0.029; in test [4], 0.075; in test [5], -0.123.
Turning to TEX30 (UniProt Q5JUR7), the log2 fold change in test [6] is -0.101; in [2], -0.097; in test [3] it was -0.1; in the test with vorinostat, 0.121; with silmitasertib, 0.073; in [4], -0.04.
Take SOX5 (UniProt P35711): the log2 fold change in test [1] is 0.035; in [6], -0.064; in [2], -0.015; in test [3], 0.03; with entinostat, -0.129; with silmitasertib, 0.018.
For TCOF1 isoform 3 (UniProt Q13428), the log2 fold change was 0.283 in [1]; 0.008 in the test with entinostat; 0.205 with vorinostat; 0.105 in the test with citarinostat; 0.067 in test [4]; -0.146 in [5].
